Assay results as given in PubChem BioAssay (Tox21).
Records with an inconclusive call do not appear. Active and inactive are the calls of the source. Unless noted, the call rests on the fitted dose curve; in most records, active means well fitted curve in the direction sought with a large enough effect in the repeat runs; inconclusive means weak or mixed curves; inactive means no such curve, though single readings can be large; an effect the other way counts as inactive or inconclusive.

What was measured:
[1] = A CellTox Green Cytotoxicity Assay to monitor cytotoxicity in HEK293 cells - 32 hour (AID 1224881); further: nearly all actives have a fitted effect of over 40% in size
How it was run: (§1)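 Fluorescence intensity, read at 0, 8, 16, 24, 32 and 40 h of compound treatment, reflected dye binding to DNA of dead HEK293 cells; compounds (23 nL, DMSO) were added 5 h after plating cells with reagent.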

[2] = A CellTox Green Cytotoxicity Assay to monitor cytotoxicity in HepG2 cells - 0 hour (AID 1224882); further: nearly all actives have a fitted effect of over 35% in size
How it was run: (§2)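 Using 1536-well format, dye-containing HepG2 suspension was seeded, allowed 5 h at 37 C/5% CO2, dosed by pintool with compounds, positive and negative controls, and imaged for fluorescence across 40 h.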

[3] = A CellTox Green Cytotoxicity Assay to monitor cytotoxicity in HepG2 cells - 32 hour (AID 1224883); further: nearly all actives have a fitted effect of over 50% in size
How it was run: as §2

[4] = A CellTox Green Cytotoxicity Assay to monitor cytotoxicity in HEK293 cells - 8 hour (AID 1224884); further: nearly all actives have a fitted effect of over 35% in size
How it was run: as §1

[5] = qHTS RealTime-Glo MT Cell Viability Assay in HepG2 cells - 16 hour (AID 1224885); further: nearly all actives have a fitted effect of over 50% in size
How it was run: (§3)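 Cells + NanoLuc/prosubstrate dispensed (600 cells/well) → 5 h at 37 C/5% CO2 → compounds in DMSO transferred → 40 h incubation at 37 C, luminescence read at 0, 8, 16, 24, 32, 40 h.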

[6] = qHTS RealTime-Glo MT Cell Viability Assay in HEK293 cells - 24 hour (AID 1224886); further: top concentration of the series differs between compounds; nearly all actives have a fitted effect of over 50% in size
How it was run: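 Tox21 10K qHTS, HEK293, 600 cells/well, RealTime-Glo reagent co-dispensed with cells; 5 h preincubation, compound by pintool, 37 C, luminescence at 0–40 h.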

[7] = qHTS RealTime-Glo MT Cell Viability Assay in HEK293 cells - 8 hour (AID 1224887); further: top concentration of the series differs between compounds; nearly all actives have a fitted effect of over 50% in size
How it was run: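 Viable HEK293 cells reduce a cell-permeant prosubstrate; the product diffuses out and is consumed by NanoLuc in the medium to give light. Compounds went in after a 5 h incubation and plates were read over the treatment course.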

[8] = A CellTox Green Cytotoxicity Assay to monitor cytotoxicity in HEK293 cells - 16 hour (AID 1224888); further: nearly all actives have a fitted effect of over 35% in size
How it was run: as §1

[9] = qHTS RealTime-Glo MT Cell Viability Assay in HepG2 cells - 0 hour (AID 1224889); further: nearly all actives have a fitted effect of over 50% in size
How it was run: as §3

[10] = A CellTox Green Cytotoxicity Assay to monitor cytotoxicity in HepG2 cells - 8 hour (AID 1224890); further: nearly all actives have a fitted effect of over 45% in size
How it was run: as §2

[11] = qHTS assay to identify small molecule antagonists of the estrogen receptor alpha (ER-alpha) signaling pathway using the BG1 cell line in the presence of 0.1 nM 17-beta-estradiol - cell viability counter screen (AID 1259241); further: nearly all actives have a fitted effect of over 40% in size
How it was run: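 Cells were plated and left 24 hr, compounds in DMSO were pinned in, 17beta-estradiol was added to 0.1 nM final, and after 22 hr CellTiter-Fluor reagent was added for 30 min before fluorescence was read.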

[12] = qHTS assay to identify small molecule antagonists of the androgen receptor (AR) signaling pathway using the MDA cell line in the presence of 0.5 nM R1881 - cell viability counter screen (AID 1259242); further: nearly all actives have a fitted effect of over 45% in size
How it was run: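 Viability of MDA-kb2 cells was multiplexed with the luciferase AR readout; after 16 hr with compounds and R1881 at 0.5 nM final, CellTiter-Fluor fluorescence was recorded.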

[13] = target: Androgen receptor (Homo sapiens) (UniProt P10275); assay: qHTS assay to identify small molecule antagonists of the androgen receptor (AR) signaling pathway using the MDA cell line in the presence of 0.5 nM R1881 (AID 1259243); further: nearly all actives have a fitted effect of over 50% in size
How it was run: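 Reporter cells cultured without CO2 receive test chemicals, then 0.5 nM R1881 final; after 16 hr at 37C, ONE-Glo is added and light output recorded.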

[14] = qHTS assay to identify small molecule HDAC inhibitors (AID 1259364);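 further: wild-type HCT-116 cells with endogenous class I/II HDAC activity; top concentration of the series differs between compounds; nearly all actives have a fitted effect of over 45% in size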
How it was run: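 Read-out: luminescence of HDAC-Glo I/II reagent, 30 min RT, reflecting class I/II deacetylase activity in whole HCT-116 cells pre-exposed 2 h to DMSO-dissolved compounds.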

[15] = qHTS assay to identify small molecule HDAC inhibitors - cell viability counter screen (AID 1259365)
How it was run: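 Counter screen in wild-type HCT-116 cells: compounds dissolved in DMSO are pin-transferred onto overnight-plated cells and left 2hr at 37C. ATP-based CellTiter-Glo luminescence then measures viable cells.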

[16] = qHTS assay to identify small molecule agonists of the sonic hedgehog signaling (Shh) pathway - cell viability counter screen (AID 1259366); further: nearly all actives have a fitted effect of over 50% in size
How it was run: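 Cells are plated at 2,000 per well and left 4hr at 37C, 5% CO2 before compound addition. After 23hr of treatment, CellTiter-Fluor reagent is added for 1hr at 37C and fluorescence is measured.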

[17] = qHTS assay to identify small molecule antagonists of the sonic hedgehog signaling (Shh) pathway - cell viability counter screen (AID 1259367); further: nearly all actives have a fitted effect of over 55% in size
How it was run: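 NIH/3T3-derived Gli1-Luc reporter cells (2,000 per well) rested 4 hr at 37 C, then received DMSO compounds plus conditioned medium. After 23 hr of treatment, CellTiter-Fluor was added for 1 hr at 37C and fluorescence read.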

[18] = qHTS assay to identify small molecule agonists of the sonic hedgehog signaling (Shh) pathway (AID 1259368; calls by dose curve;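 further: NIH/3T3-derived 3T3Gli1-Luc cells carrying a stable Gli1-driven firefly luciferase reporter; series mostly up to about 92 µM; nearly all actives have a fitted effect of over 15% in size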)
How it was run: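 A Gli1 transcriptional response element controlled firefly luciferase in 3T3Gli1-Luc cells. Compounds and a positive control were added 4 hr after plating, and cells were incubated a further 24 hr at 37 C before luminescence detection.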

[19] = target: Estrogen receptor (Homo sapiens) (UniProt P03372); assay: qHTS assay to identify small molecule antagonists of the estrogen receptor alpha (ER-alpha) signaling pathway using the BG1 cell line in the presence of 0.1 nM 17-beta-estradiol (AID 1259244); further: nearly all actives have a fitted effect of over 50% in size
How it was run: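 Estradiol at 0.1 nM (final) stimulates the endogenous ER-alpha of VM7Luc4E2 cells carrying an ERE-driven luciferase; compounds are co-incubated 22 h at 37C and luciferase output quantified by luminescence.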

[20] = qHTS assay to identify small molecule phospholipidosis (PLD) inducers (AID 1259344; active means well fitted curve in the direction sought with a large enough effect; an effect the other way counts as inactive or inconclusive)
How it was run: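 HepG2 cells on collagen I, attached 4 h at 37 C, were co-treated with compound and LipidTOX Red dye for 24 h at 37 C, then fixed with paraformaldehyde plus Hoechst 33342 and imaged by high-content microscopy for phospholipid accumulation.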

Measured: Potency

Sequence of Estrogen receptor (Homo sapiens) (P03372 whole entry, looked up): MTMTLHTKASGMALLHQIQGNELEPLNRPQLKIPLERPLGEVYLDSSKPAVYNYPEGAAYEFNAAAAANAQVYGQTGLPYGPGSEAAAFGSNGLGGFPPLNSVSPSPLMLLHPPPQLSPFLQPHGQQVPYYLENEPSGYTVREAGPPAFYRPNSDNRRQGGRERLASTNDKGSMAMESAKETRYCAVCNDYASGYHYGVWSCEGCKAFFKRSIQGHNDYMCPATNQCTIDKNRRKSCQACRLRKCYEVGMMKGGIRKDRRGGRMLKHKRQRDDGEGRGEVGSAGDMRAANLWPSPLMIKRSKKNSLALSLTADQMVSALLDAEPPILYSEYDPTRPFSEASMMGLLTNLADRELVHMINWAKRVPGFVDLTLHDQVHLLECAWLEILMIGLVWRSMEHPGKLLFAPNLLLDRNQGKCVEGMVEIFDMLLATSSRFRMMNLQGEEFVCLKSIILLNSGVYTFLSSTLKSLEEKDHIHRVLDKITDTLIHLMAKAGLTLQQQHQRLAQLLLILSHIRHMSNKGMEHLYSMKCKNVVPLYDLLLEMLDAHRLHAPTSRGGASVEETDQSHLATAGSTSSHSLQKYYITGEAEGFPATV
Sequence of Androgen receptor (Homo sapiens) (P10275 whole entry, looked up): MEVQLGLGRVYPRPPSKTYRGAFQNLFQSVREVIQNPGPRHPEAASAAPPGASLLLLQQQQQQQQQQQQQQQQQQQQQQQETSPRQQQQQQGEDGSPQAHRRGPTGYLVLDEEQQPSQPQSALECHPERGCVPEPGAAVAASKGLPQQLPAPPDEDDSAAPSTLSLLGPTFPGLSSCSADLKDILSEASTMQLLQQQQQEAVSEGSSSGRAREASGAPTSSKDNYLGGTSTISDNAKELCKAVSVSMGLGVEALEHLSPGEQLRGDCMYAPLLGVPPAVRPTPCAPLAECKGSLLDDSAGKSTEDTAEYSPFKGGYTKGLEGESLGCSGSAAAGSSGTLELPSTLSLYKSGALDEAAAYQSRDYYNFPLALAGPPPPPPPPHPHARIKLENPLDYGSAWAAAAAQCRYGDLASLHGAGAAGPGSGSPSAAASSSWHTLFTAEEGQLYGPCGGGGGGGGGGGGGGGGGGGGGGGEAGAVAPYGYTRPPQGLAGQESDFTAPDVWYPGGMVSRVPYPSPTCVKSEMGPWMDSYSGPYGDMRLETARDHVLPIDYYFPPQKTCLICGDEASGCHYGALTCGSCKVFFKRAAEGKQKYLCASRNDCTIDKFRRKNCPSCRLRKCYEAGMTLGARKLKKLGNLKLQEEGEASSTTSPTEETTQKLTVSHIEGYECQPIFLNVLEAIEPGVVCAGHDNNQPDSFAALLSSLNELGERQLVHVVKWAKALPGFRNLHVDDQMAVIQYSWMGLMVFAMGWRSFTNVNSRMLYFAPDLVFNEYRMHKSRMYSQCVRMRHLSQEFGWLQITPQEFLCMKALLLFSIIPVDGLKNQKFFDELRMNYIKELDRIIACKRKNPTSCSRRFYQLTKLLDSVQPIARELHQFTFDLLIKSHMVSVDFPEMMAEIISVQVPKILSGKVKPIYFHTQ

CC(C)C1CCC(O)CC1 (stereo not given)
not listed: [19] | [20]
inactive: all other assays above

CC(C)NNC(=O)c1ccncc1
not listed: [19] | [20]
inactive: all other assays above

FB(F)F
not listed: [13] | [20]
inactive: all other assays above

CC/C=C\CCOC(C)OCC (stereo not given)
not listed: [13] | [20]
inactive: all other assays above

Cc1ncc(COP(=O)(O)O)c(C=O)c1O
not listed: [13]
inactive: all other assays above

Cc1ccnc(NS(=O)(=O)c2ccc(N)cc2)n1
not listed: [13]
inactive: all other assays above

CC(=O)C1CCCCC1=O (stereo not given)
not listed: [13] | [17] | [18] | [20]
inactive: all other assays above

CC[C@H]1OC(=O)[C@H](C)[C@@H](O[C@H]2C[C@@](C)(OC)[C@@H](O)[C@H](C)O2)[C@H](C)[C@@H](O[C@@H]2O[C@H](C)C[C@H](N(C)C)[C@H]2O)[C@](C)(OC)C[C@@H](C)C(=O)[C@H](C)[C@@H](O)[C@]1(C)O
not listed: [13] | [16]
inactive: all other assays above

CNCC(O)c1ccc(O)c(O)c1 (stereo not given)
not listed: [13] | [20]
inactive: all other assays above

CC(C(=O)O)c1cccc(Oc2ccccc2)c1 (stereo not given)
not listed: [13] | [19]
inactive: all other assays above

Cc1ccccc1N=C(N)N=C(N)N
not listed: [13] | [16] | [17] | [18] | [19] | [20]
inactive: all other assays above

CCCC(C)C(=O)OCC (stereo not given)
not listed: [13] | [16] | [20]
inactive: all other assays above

Nc1ccccn1
not listed: [13] | [19] | [20]
inactive: all other assays above

C1CCC2=NCCCN2CC1
not listed: [13] | [18] | [19] | [20]
inactive: all other assays above

CCC(=O)OCc1ccccc1
not listed: [13] | [17] | [19] | [20]
inactive: all other assays above
